Only some compounds are listed: those with a hit (about 2.8% of all), similar ones and a draw of the others.
HIF-2a inh: HIF-2a reporter inhibitors, primary screen, luminescence, 786-0 RCC cells; inhibition, % at 18.8 µM; 786-0 RCC cells HIF-2a reporter, luciferase luminescence, overnight; 0.72% of 360,000 active;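 active = inhibition of the luminescence signal of 40% or more relative to plate controls, in a single-dose primary screen at 18.75 µM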
KKLEB cytotox: cytotoxicity in KKLEB CF airway cells, primary screen, cytotoxicity control for CF NF-kB inhibitor project, cell-based, uHTS, fluorescence assay plates. AID 602141, 2011. activity change (cytotoxicity), % at 5 µM. KKLEB CF airway cells viability, ATPlite luminescence, overnight; active compounds read low; cells stimulated with P. aeruginosa culture filtrate. 0.36% of 360,000 active;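 active = corrected activity change at or below -50% at 5 µM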
Peg3 prom inh: Peg3 promoter-driven luciferase inhibitors, primary screen, cell-based, HeLa, luciferase luminescence; inhibition, % at 20 µM; HeLa PEG-Prom luciferase reporter, overnight; 1.7% of 360,000 active; AID 588405, 2011;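 active = inhibition of at least 50% at 20 µM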
MITF TRPM1 inh: inhibitors of MITF-dependent TRPM1 promoter reporter, primary screen, cell-based, SK-MEL-5, single point, luciferase. SK-MEL-5 TRPM1 promoter luciferase, 24 h. inhibition, % at 12.5 µM. 0.83% of 330,000 active;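 active = mean inhibition across replicates of 60% or more, whatever share of single replicates reaches that level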
B2AR ag: beta2AR agonists driving receptor internalization, primary screen, cell-based, FAP fluorogen, flow cytometry; Am2.2-beta2AR cells; response, % (test concentration not listed); 0.43% of 340,000 active; AID 504454, 2011;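 active = response above a set limit, near 3 SD of response in nonfluorescent compounds, cut at about 42% in these data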
Target sequence (P07550 whole entry, looked up): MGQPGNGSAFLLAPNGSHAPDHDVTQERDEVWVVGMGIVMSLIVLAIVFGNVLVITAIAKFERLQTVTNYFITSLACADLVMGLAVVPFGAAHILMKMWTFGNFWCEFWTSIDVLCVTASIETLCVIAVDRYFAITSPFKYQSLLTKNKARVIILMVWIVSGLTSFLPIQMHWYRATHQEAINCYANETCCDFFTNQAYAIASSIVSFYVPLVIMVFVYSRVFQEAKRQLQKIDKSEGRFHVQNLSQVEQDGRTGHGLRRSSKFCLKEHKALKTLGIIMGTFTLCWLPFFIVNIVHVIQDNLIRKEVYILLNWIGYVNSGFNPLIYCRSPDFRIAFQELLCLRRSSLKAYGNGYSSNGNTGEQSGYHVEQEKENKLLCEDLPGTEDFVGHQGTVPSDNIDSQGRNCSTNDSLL
CF NFkB block: inhibitors of PAF-induced NF-kB signaling, primary screen, cell-based, GFP fluorescence, uHTS. KKLEB NF-kB-GFP reporter, GFP fluorescence overnight. 0.86% of 360,000 active. AID 588850, 2011. inhibition, % at 5 µM;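 active = at least 50% inhibition at 5 µM, scaled per plate between neutral and stimulator controls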;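 also: PAF is a Pseudomonas aeruginosa culture filtrate used as stimulus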
Mdm2-MdmX confirm: retested Mdm2-MdmX interaction blockers, confirmation, cell-based, luminescence, single concentration, set 2. shares compounds with HIF-2a inh. SaOS-2 split-luciferase Mdm2/MdmX complementation. inhibition, % at 8 µM. 99% of 740 active. AID 504601, 2011;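 active = mean inhibition of the luminescence signal across two replicates at or above 26 percent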
HIF-2a inh conf: HIF-2a reporter inhibitor retest, confirmation, luminescence, 786-0 RCC cells; shares compounds with HIF-2a inh; HIF-2a luciferase reporter luminescence, overnight; 56% of 1,800 active; inhibition, % at 18.8 µM; AID 651580, 2012;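 active = mean inhibition across four replicates of at least 40 percent at the single tested concentration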
HIF-1a cs: HIF-1a luciferase reporter signal reduction – MiaPaCa-2 cells, single concentration, counter-screen for HIF-2a inhibitor project, confirmation; shares compounds with HIF-2a inh; MiaPaCa-2 HIF-1a luciferase reporter, desferoxamine, overnight; inhibition, % at 18.8 µM; 72% of 1,800 active; AID 651589, 2012;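 active = mean inhibition of the reporter signal across four replicates at the single tested dose of 50% or more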
Hits are given with their value; - = inactive; . = no result given.

SMILES	HIF-2a inh	KKLEB cytotox	Peg3 prom inh	MITF TRPM1 inh	B2AR ag	CF NFkB block	HIF-2a inh conf	HIF-1a cs	others
CC(=O)c1ccc(N2CCN(C(=O)C(=O)c3cn(CC(=O)N4CCOCC4)c4ccccc34)CC2)cc1	-	-	-	.	.	-	.	.
CCCNC(=O)C[C@H]1C[C@H]2c3cc(NC(=O)Nc4ccc(F)cc4)ccc3O[C@H]2[C@@H](CO)O1	-	-	-	.	.	-	.	.
Cc1cccc(C)c1-n1nnnc1C1(C)CCC(=O)N1CC1CCCCC1 (stereo not drawn)	-	.	.	.	.	.	.	.
CC(C)(C)c1ccc(Oc2ccc(NC(=O)c3ccco3)cn2)cc1	75	-	-	-	-	-	-	-
COc1ccccc1CNc1nc(NCc2cccs2)nc2ccsc12	-	-	-	.	.	-	.	.
Cc1ccc(C(=O)O/N=C(\N)c2ccccn2)c(C)c1	89	-	106	96	-	-	.	.	Mdm2-MdmX confirm=101
O=C(Nc1ccc(Cl)cc1Cl)c1cccc(N2C(=O)C=CC2=O)c1	44.3	-	108.4	-	70.6	-	80.0	-
CC(C)c1ccc(O)c(=O)cc1	-	-	-	.	.	-	.	.
O=C(O)CCSc1nc2ccccc2s1	89.2	-	-	-	-	-	97.2	91.7
CCOC(=O)COc1ccc(S(=O)(=O)N2CCN(c3ccc(F)cc3)CC2)cc1	43	-	-	-	-	-	-	-
O=C(Nc1ccc(N2CCOCC2)cc1)c1cc(-c2ccncc2)nc2ccccc12	-	-	-	-	-	-	.	.
COc1ccc(C2c3ccc4ccccc4c3Oc3ncn(CCCN(C)C)c(=N)c32)cc1 (stereo not drawn)	93.1	-	112.1	100.6	-	-	-	104.6	Mdm2-MdmX confirm=102.0
COc1ccc(S(=O)(=O)N2CCC[C@H]2C(=O)N2CCC[C@H]2C(=O)N(C)Cc2ccccc2)cc1C	-	.	.	.	.	.	.	.
O=C(/C=C/c1cccc(Cl)c1)c1ccc([N+](=O)[O-])o1	96.6	-	99.0	97.6	65.8	87.1	.	.	Mdm2-MdmX confirm=102.0
O=C1C=C(c2ccccc2)CC(/C=C/c2ccccc2)C1 (stereo not drawn)	-	-	-	-	-	-	.	.
CCc1ccc(/C=C/C(=O)c2c(C)cc(C)[nH]c2=O)cc1	52	-	64	-	-	-	-	54
O=C(NNc1nc2ccccc2o1)c1ccccc1	47	-	-	.	-	-	80	-
COc1cc(C=CC(=O)c2ccccc2)cc(OC)c1OC	37	-	98	.	.	-	-	95
CCn1c2c(c(=N)c3c1CCC3)CCCC2	-	-	-	.	-	-	.	.
CNc1nc(NCc2ccc(C)cc2C)c2sccc2n1	-	-	-	.	.	-	.	.
CCCCn1c(/C=N/Nc2nc3ccccc3[nH]2)nc2ccccc21	-	-	-	-	-	-	.	.
OC(c1ccc(-c2ccccc2)cc1)c1ncc(-c2ccc(C(F)(F)F)cc2)[nH]1 (stereo not drawn)	-	-	-	.	.	-	.	.
Brc1cc(Br)c2ncnc(N3CCCCC3)c2c1	54.2	-	56.4	-	-	51.6	-	88.2
